Measles inh = inhibitors of measles virus growth in infected cells; infected Vero cells, GFP fluorescence, 64 h; active compounds read low; z-score (test concentration not listed); actives 0.1% (n = 33,000); AID 745; in the data active means z-score below about -3
* marks the source's active call; other numbers are inactive results. The sample as a whole holds a higher share of hits than the screen did.

SMILES	Measles inh
COc1ccc(C=Cc2nc3ccccc3c(=O)n2-c2ccc(C)cc2C)cc1	0.2
Cc1ccc(-n2c(C=Cc3cccc(F)c3)nc3ccccc3c2=O)c(C)c1	-3.19*
Cc1ccc(-n2c(C=Cc3ccccc3)nc3ccccc3c2=O)c(C)c1	-0.69
O=C1C2CCN(CC2)C1Cc1ccco1 (centres undefined)	2.12
C=CCOC(=O)C1C2NC(=S)N(c3ccccc3)C1(C)Oc1c(OC)cccc12 (centres undefined)	-0.23

Bioassay records: PubChem, Emory University Molecular Libraries Screening Center
